Compounds without any hit were thinned out: in the full panel of roughly 79,000, 15% have a hit. Activity calls are given as the source filed them. Rule as the data show it: active = growth inhibition above about 70%; inactive = the rest.
Tests used:
[1] = NCI Yeast Anticancer Drug Screen. Data for the rad52 strain (AID 147);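 also: 0% = growth of vehicle-treated control cultures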; settings: S. cerevisiae rad52 mutant growth inhibition, hits give high values
Procedure, shortened: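 Genetically altered yeast (DNA damage repair defect) treated with compound; inhibition calculated relative to vehicle.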

[2] = NCI Yeast Anticancer Drug Screen. Data for the wt1 strain (AID 149);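 also: 0% = growth of vehicle-treated wt1 cultures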; settings: S. cerevisiae wt1 strain (SPY 50644) growth inhibition, hits give high values
Procedure, shortened: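 wt1 strain grown with compound or vehicle; inhibition taken from the growth difference.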

[3] = NCI Yeast Anticancer Drug Screen. Data for the rad50EPP+ strain (AID 151);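 also: 0% = growth of vehicle-treated control cultures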; settings: S. cerevisiae rad50 mutant strain, hits give high values
Procedure, shortened: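 Strain rad50EPP+; compound exposure; % growth inhibition vs vehicle.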

[4] = NCI Yeast Anticancer Drug Screen. Data for the mgt1 strain (AID 153); settings: S. cerevisiae mgt1 mutant growth inhibition, hits give high values
Procedure, shortened: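 Read-out: yeast growth inhibition vs vehicle control. Strain mgt1, drawn from a panel altered in DNA damage repair or cell cycle control.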

[5] = NCI Yeast Anticancer Drug Screen. Data for the rad50 strain (AID 155);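 also: 0% = growth of vehicle-only cultures of the same strain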; settings: S. cerevisiae rad50 strain growth inhibition, hits give high values
Procedure, shortened: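 DNA repair mutant yeast, compound exposure, growth read-out; inhibition is taken relative to vehicle.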

[6] = NCI Yeast Anticancer Drug Screen. Data for the mec2-1 strain (AID 157); settings: S. cerevisiae mec2-1 strain, hits give high values
Procedure, shortened: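 Cells of the genetically defined mec2-1 yeast strain are incubated with test compound. Inhibition of growth is calculated against vehicle-treated controls.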

[7] = NCI Yeast Anticancer Drug Screen. Data for the rad14 strain (AID 159);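 also: 0% = growth of vehicle-treated control cultures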; settings: S. cerevisiae rad14 strain growth inhibition, hits give high values
Procedure, shortened: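 DNA repair-defective yeast, compound-exposed; % growth inhibition derived by comparison with vehicle-treated controls.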

[8] = NCI Yeast Anticancer Drug Screen. Data for the sgs1 mgt1 strain (AID 161);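 also: 0% = growth of cultures given vehicle only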; settings: S. cerevisiae sgs1 mgt1 strain, hits give high values
Procedure, shortened: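 Mutant yeast exposed to compound; growth scored against vehicle-only wells.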

[9] = NCI Yeast Anticancer Drug Screen. Data for the CLN2oe strain (AID 163);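 also: 0% = growth of vehicle-only control cultures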; settings: S. cerevisiae CLN2oe strain, hits give high values
Procedure, shortened: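 Strain altered in cell-cycle control, incubated with compound; growth compared to solvent-treated controls.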

[10] = NCI Yeast Anticancer Drug Screen. Data for the cln2 rad14 strain (AID 165);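 also: 0% = growth equal to vehicle treated cultures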; settings: S. cerevisiae cln2 rad14 strain, hits give high values
Procedure, shortened: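 The screen exposed genetically defined yeast (cln2 rad14) to test compounds and scored growth inhibition relative to vehicle-treated controls.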

[11] = NCI Yeast Anticancer Drug Screen. Data for the bub3 strain (AID 167); settings: S. cerevisiae bub3 mutant strain, hits give high values
Procedure, shortened: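 In this screen, a yeast mutant lacking normal mitotic checkpoint function is challenged with compound. Relative growth versus vehicle gives the inhibition value.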

[12] = NCI Yeast Anticancer Drug Screen. Data for the wt2 strain (AID 169);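 also: 0% = growth of vehicle-treated yeast cultures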; settings: S. cerevisiae wt2 strain growth inhibition, hits give high values
Procedure, shortened: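 Steps: yeast strain treated with compound; growth recorded; inhibition calculated relative to cultures given vehicle alone.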

[13] = NCI Yeast Anticancer Drug Screen. Data for the mlh1 strain (AID 171);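 also: 0% = growth of vehicle-treated control cultures of the same strain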; settings: S. cerevisiae mlh1 strain growth inhibition, hits give high values
Procedure, shortened: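 Yeast screen: mutant strain plus compound, growth scored against vehicle control wells.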

[14] = NCI Yeast Anticancer Drug Screen. Data for the sgs1 strain (AID 173);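 also: 0% = growth of vehicle-only control cultures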; settings: S. cerevisiae sgs1 mutant, hits give high values
Procedure, shortened: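 Inhibition of yeast growth served as the measure. The mutant strain was treated with each compound, and growth was normalised to cultures receiving vehicle alone.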

[15] = NCI Yeast Anticancer Drug Screen. Data for the rad18 strain (AID 177); settings: S. cerevisiae rad18 mutant growth inhibition, hits give high values
Procedure, shortened: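 Inhibition values reflect reduced yeast growth compared with vehicle-treated controls, using a strain engineered with a DNA damage repair defect.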

[16] = at 5.0 µM (retest, dose inferred, filed as 0.5)
[17] = at 50.0 µM (retest, dose inferred, filed as 5.0)

Measured: growth inhibition

CCOC(=O)C1=C(C(=O)c2ccccc2)C(c2ccccc2[N+](=O)[O-])C(C(=O)c2ccccc2)=C(C(=O)OCC)N1
active: [5]; at 50.0 µM 71.6% | [11]; [17] 86%
inactive: [1]; at 1.2 µM -2% | [1]; at 3.7 µM 0% | [1]; at 11.0 µM -1% | [1]; at 33.0 µM 1% | [1]; at 100.0 µM 11% | [2]; at 1.2 µM -2% | [2]; at 3.7 µM -1% | [2]; at 11.0 µM -1% | [2]; at 33.0 µM -1% | [2]; at 100.0 µM -4% | [3]; at 1.2 µM 1% | [3]; at 3.7 µM 7% | [3]; at 11.0 µM 13% | [3]; at 33.0 µM 18% | [3]; at 100.0 µM 27% | [4]; at 1.2 µM 0% | [4]; at 3.7 µM 1% | [4]; at 11.0 µM 0% | [4]; at 33.0 µM 1% | [4]; at 100.0 µM 35% | [5]; at 1.2 µM 0% | [5]; at 3.7 µM -1% | [5]; [16] 2% | [5]; at 11.0 µM -2% | [5]; at 33.0 µM 1% | [5]; [17] 60% | [5]; at 100.0 µM 17% | [6]; at 1.2 µM -3% | [6]; at 3.7 µM -3% | [6]; [16] -4% | [6]; at 11.0 µM -3% | [6]; at 33.0 µM -1% | [6]; [17] 20% | [6]; at 50.0 µM 18.6% | [6]; at 100.0 µM 10% | [7]; at 1.2 µM 0% | [7]; at 3.7 µM 2% | [7]; at 11.0 µM 8% | [7]; at 33.0 µM 9% | [7]; at 100.0 µM 29% | [8]; [16] 9% | [8]; [17] 16% | [8]; at 50.0 µM 41.8% | [9]; at 1.2 µM 0% | [9]; at 3.7 µM 0% | [9]; at 11.0 µM 2% | [9]; at 33.0 µM 3% | [9]; at 100.0 µM 0% | [10]; [16] 7% | [10]; [17] 39% | [10]; at 50.0 µM 16.9% | [11]; at 1.2 µM 6% | [11]; at 3.7 µM 8% | [11]; [16] 3% | [11]; at 11.0 µM 11% | [11]; at 33.0 µM 10% | [11]; at 50.0 µM 19% | [11]; at 100.0 µM 42% | [12]; at 1.2 µM -2% | [12]; at 3.7 µM -1% | [12]; at 11.0 µM -1% | [12]; at 33.0 µM 0% | [12]; at 100.0 µM 10% | [13]; at 1.2 µM -1% | [13]; at 3.7 µM -2% | [13]; at 11.0 µM -2% | [13]; at 33.0 µM 1% | [13]; at 100.0 µM 20% | [14]; at 1.2 µM -2% | [14]; at 3.7 µM 1% | [14]; at 11.0 µM 5% | [14]; at 33.0 µM 7% | [14]; at 100.0 µM 17% | [15]; at 1.2 µM 0% | [15]; at 3.7 µM 1% | [15]; at 11.0 µM 1% | [15]; at 33.0 µM 7% | [15]; at 100.0 µM 39%

Reference: PubChem BioAssay (NCI)
